Screening data deposited in PubChem BioAssay by Buhrlage Lab, Dana-Farber Cancer Institute and Novartis Institutes for BioMedical Research (Cambridge, Mass).
USP17 inh – human USP17-like deubiquitinase inhibition; A8MUK1; purified USP17, Ub-rhodamine cleavage fluorescence, 3 h; 47,000 tested, 6.5% active; inhibition, % at 50 µM
OTUD3 inh – inhibitors of human OTUD3 deubiquitinase | Q5T2D3 | purified OTUD3, Ub-rhodamine fluorescence, 2 h | inhibition, % at 25 µM | 47,000 tested, 0.7% active | AID 1645858
USP28 inh – blocks human USP28 ubiquitin-rhodamine cleavage. Q96RU2. purified USP28, Ub-rhodamine cleavage fluorescence, 30 min. inhibition, % at 25 µM. 47,000 tested, 3% active
USP30 inh – inhibitors of human USP30 deubiquitinase. 47,000 tested, 5.3% active. Q70CQ3. inhibition, % at 25 µM. purified USP30, Ub-rhodamine cleavage fluorescence
Target sequence (Q70CQ3 whole entry, looked up): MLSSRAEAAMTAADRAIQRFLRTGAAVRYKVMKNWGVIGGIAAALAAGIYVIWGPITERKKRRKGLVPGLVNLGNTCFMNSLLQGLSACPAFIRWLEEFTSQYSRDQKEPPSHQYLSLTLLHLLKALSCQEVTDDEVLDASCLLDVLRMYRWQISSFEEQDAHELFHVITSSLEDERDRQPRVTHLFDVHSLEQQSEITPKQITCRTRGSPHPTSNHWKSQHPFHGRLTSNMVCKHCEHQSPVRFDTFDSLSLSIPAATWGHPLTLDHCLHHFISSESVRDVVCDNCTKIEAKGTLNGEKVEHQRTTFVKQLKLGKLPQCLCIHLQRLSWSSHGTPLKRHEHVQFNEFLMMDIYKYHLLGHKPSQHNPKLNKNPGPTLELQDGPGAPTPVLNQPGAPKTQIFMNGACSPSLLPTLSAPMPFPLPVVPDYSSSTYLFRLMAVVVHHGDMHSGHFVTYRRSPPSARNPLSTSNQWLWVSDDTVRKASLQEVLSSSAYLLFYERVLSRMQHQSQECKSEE
Active calls of the source: *. Compounds with a hit are over-represented: about 12% of the library has one in this group of screens. Cut-off read from the data, not from the text of the source: active = inhibition above about 30%; inactive = the rest.

For COc1cccc(NC(=O)COc2cccc(-n3cnnn3)c2)c1 the results were USP17 inh -0.3, OTUD3 inh 20.6, USP28 inh 28.5 and USP30 inh 12.1.
`Cc1ccc(Cl)cc1-n1ncc2c1ncn1nc(C3CCCCC3)nc21` gave USP17 inh 34.2*, OTUD3 inh 8.1, USP28 inh 15.1 and USP30 inh 24.3.
Screening COc1ccc(-c2cc3c(=O)n(CC(=O)NCc4ccccc4)ncn3n2)cc1 returned USP17 inh 25.0, OTUD3 inh 5.3, USP28 inh 15.3 and USP30 inh 42.9*.
`O=C(Nc1cccc(N2CCCC2=O)c1)c1cccc2cccnc12` gave USP17 inh 55.6*, OTUD3 inh 0.4, USP28 inh -0.5 and USP30 inh 12.3.
`CNC(=O)c1c2n(c3ncccc13)CCN(S(=O)(=O)c1ccc(C(C)(C)C)cc1)C2` gave USP17 inh -23.7, OTUD3 inh -16.2, USP28 inh -15.9 and USP30 inh -32.1.
For Cc1c(CC(=O)N2CCN(c3ccccn3)CC2)c(=O)oc2cc(O)ccc12 the results were USP17 inh -5.2, OTUD3 inh 19.7, USP28 inh 10.7 and USP30 inh 4.3.
Screening COc1cccc(Cn2nc3n(C(C)C)c(=O)c4ccc(C(=O)NCC(C)C)cc4n3c2=O)c1 returned USP17 inh 32.7*, OTUD3 inh 22.2, USP28 inh 15.0 and USP30 inh 23.4.
Cc1cc2nccc(-c3ccc(-c4ccccc4)cc3)n2n1 was read as USP17 inh 4.5, OTUD3 inh 1.3, USP28 inh -1.3 and USP30 inh 1.7.
Screening NS(=O)(=O)c1ccc(CCNC(=O)C(=O)c2c[nH]c3ccccc23)cc1 returned USP17 inh 9.9, OTUD3 inh 7.3, USP28 inh 35.6* and USP30 inh 14.9.
`Cc1ccc(-n2nnc(C(=O)NC3CCCC3)c2N)cc1` gave USP17 inh 4.9, OTUD3 inh 12.2, USP28 inh 5.5 and USP30 inh 18.7.
For CC[C@H](C)C[C@H]1CC[C@](O)([C@](C)(O)C(=O)N[C@@H]2C(=O)N3NCCC[C@@H]3C(=O)N(O)[C@@H](C)C(=O)NCC(=O)N3NCCC[C@H]3C(=O)N(O)[C@H](C)C(=O)O[C@H]2C(C)C)O[C@@H]1C the results were USP17 inh 41.4*, OTUD3 inh 72.7*, USP28 inh 48.5* and USP30 inh 60.8*.
Screening O=C(c1cccc(F)c1)N1CCCC1c1nccnc1-c1ncc[nH]1 (stereo not drawn) returned USP17 inh -15.2, OTUD3 inh -5.6, USP28 inh -12.6 and USP30 inh -29.3.
For COC(=O)c1ccc(NC(=O)C[n+]2cc(-c3ccc(Cl)cc3)n3c2CCC3)cc1 the results were USP17 inh -14.6, OTUD3 inh 1.9, USP28 inh 5.6 and USP30 inh 21.3.
For O=C(Cn1cncn1)NCCc1ccccc1 the results were USP17 inh -4.6, OTUD3 inh -2.2, USP28 inh -3.7 and USP30 inh -7.7.
Screening COc1cccc(NC(=O)Cn2cc(C(=O)C3CC3)c3ccccc32)c1 returned USP17 inh 53.1*, OTUD3 inh 9.3, USP28 inh 11.6 and USP30 inh 69.2*.
`CCN(CCCNC(=O)c1ccc(Cn2c(=O)[nH]c3ccccc3c2=O)cc1)c1ccccc1` gave USP17 inh 58.5*, OTUD3 inh 2.7, USP28 inh -5.9 and USP30 inh 3.0.
Screening COc1ccc(F)cc1S(=O)(=O)N1C[C@@H]2C[C@H](NC(=O)c3ccccc3)[C@H]1C2 returned USP17 inh 1.5, OTUD3 inh -0.2, USP28 inh 0.5 and USP30 inh 1.8.
For Cc1cccc(-n2ncc(C(=O)Nc3cccc(F)c3)c2-n2cccc2)c1 the results were USP17 inh 11.0, OTUD3 inh 13.9, USP28 inh 16.1 and USP30 inh 33.8*.
For O=C(c1ccco1)N(c1ccc(Oc2ccccc2)cc1)c1nc2ccccc2s1 the results were USP17 inh 44.6*, OTUD3 inh 5.8, USP28 inh 0.1 and USP30 inh 16.5.
Cc1cccc(N2CCN(C(=O)Cn3cc(-c4ccccc4)oc3=O)CC2)c1 was read as USP17 inh -12.8, OTUD3 inh -14.1, USP28 inh -13.6 and USP30 inh -23.8.
Cc1ccc(CN2CC[C@H]3[C@H]2CCN3C(=O)c2cnn(C)c2)o1 was read as USP17 inh -24.1, OTUD3 inh -3.0, USP28 inh -3.4 and USP30 inh -8.7.
Screening Cc1ccc(-n2c(Cc3cccc4ccccc34)nnc2SCC(=O)NC2CCS(=O)(=O)C2)c(C)c1 (stereo not drawn) returned USP17 inh 42.3*, OTUD3 inh 4.4, USP28 inh 0.1 and USP30 inh -1.5.
For COc1ccc(CCNS(=O)(=O)c2ccc(F)c(C(=O)Nc3ccc(Cl)cc3C(F)(F)F)c2)cc1OC the results were USP17 inh 70.7*, OTUD3 inh 23.3, USP28 inh 7.2 and USP30 inh 60.6*.
`Cc1ccc2c(=O)c(C(=O)Nc3ccccc3)cn(CC(=O)NC3CCCCC3)c2n1` gave USP17 inh 56.0*, OTUD3 inh 8.0, USP28 inh 5.3 and USP30 inh 9.1.
`CCC(CC)C(=O)c1c[nH]c(C(=O)NCc2cccs2)c1` gave USP17 inh 27.2, OTUD3 inh 0.1, USP28 inh -0.4 and USP30 inh 38.2*.
Screening CS(=O)(=O)c1cccc(N2CCN(CC3CC3)C2=O)c1 returned USP17 inh 10.0, OTUD3 inh 6.5, USP28 inh 32.9* and USP30 inh 14.8.
COc1ccc(NC(=O)c2c(C)oc3nc[nH]c(=O)c23)cc1Cl was read as USP17 inh -8.8, OTUD3 inh -9.0, USP28 inh -16.3 and USP30 inh -53.0.
`FC(F)(F)c1cccc(-c2nc(-c3ccccn3)no2)c1` gave USP17 inh 3.0, OTUD3 inh 0.0, USP28 inh 6.2 and USP30 inh 10.4.
For Cc1cc(C(=O)Nc2nnc(CSc3ccccc3)o2)no1 the results were USP17 inh -4.0, OTUD3 inh 1.3, USP28 inh 0.0 and USP30 inh 7.3.
`COc1ccc(CN2CCC(NC(=O)c3ccc4c(c3)OCO4)C2)cn1` (stereo not drawn) gave USP17 inh -0.1, OTUD3 inh 10.7, USP28 inh 6.3 and USP30 inh -2.7.
For COC(=O)c1ccc(Nc2c(C#N)cnc3ccc(Cl)cc23)cc1 the results were USP17 inh 17.3, OTUD3 inh 6.6, USP28 inh 10.5 and USP30 inh 33.1*.
For O=C1NC2(CCN(S(=O)(=O)c3ccc(F)cc3F)CC2)Nc2ccccc21 the results were USP17 inh -0.1, OTUD3 inh 2.9, USP28 inh 12.3 and USP30 inh 22.1.
Screening Cc1c(CC(=O)N2CCN(c3ccc(Cl)cc3)CC2)c(=O)oc2cc(O)c(Cl)cc12 returned USP17 inh 18.5, OTUD3 inh 11.5, USP28 inh 6.8 and USP30 inh 35.3*.
